Source: PubChem BioAssay (several laboratories)
Compounds with a hit are over-represented: about 3.7% of the library has one in this group of screens.
tim10-1 inh: growth inhibitors of tim10-1 mutant yeast; S. cerevisiae tim10-1 ts strain growth, BacTiter-Glo, 24 h; inhibition, % at 20 µM; actives 2.2% (n = 330,000);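 active = inhibition of at least 40%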;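 note: mutant grown at 25 °C; 0% = DMSO wells with yeast and 100% = wells holding no yeast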
PfHsp90 yeast 2: inhibits growth of yeast expressing Plasmodium falciparum Hsp90. actives 0.32% (n = 310,000). S. cerevisiae expressing PfHsp90, BacTiter-Glo ATP, 48 h; yeast lacking PDR1 and PDR3 efflux regulators. AID 504621. inhibition, % at 9.4 µM;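 active = every replicate shows inhibition above about 80%, whatever the replicate mean, limit read from the data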;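 note: 0% = DMSO neutral controls and 100% = 20 µM radicicol positive controls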
tim23-1 inh: inhibits growth of tim23-1 mutant yeast | S. cerevisiae tim23-1 growth, BacTiter-Glo luminescence, 24 h | inhibition, % at 20 µM | actives 1.3% (n = 330,000) | AID 463212;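 active = growth inhibition of the mutant yeast at or above 50%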;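 note: temperature-sensitive mutant grown at 25 °C; plate controls were DMSO-treated mutant yeast for no effect and medium wells lacking yeast for full effect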
Rce1 inhib: yeast Ras-converting enzyme inhibition; Q03530; yeast membranes, quenched prenylated peptide cleavage fluorescence; calls only; actives 0.27% (n = 290,000); AID 2563;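 active = fall in fluorescence gain of 50% or more versus controls, with final raw signal at or below 3038400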;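 note: plate controls were neutral control wells for no effect and wells lacking membranes for full effect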
Target sequence (Q03530 whole entry, looked up): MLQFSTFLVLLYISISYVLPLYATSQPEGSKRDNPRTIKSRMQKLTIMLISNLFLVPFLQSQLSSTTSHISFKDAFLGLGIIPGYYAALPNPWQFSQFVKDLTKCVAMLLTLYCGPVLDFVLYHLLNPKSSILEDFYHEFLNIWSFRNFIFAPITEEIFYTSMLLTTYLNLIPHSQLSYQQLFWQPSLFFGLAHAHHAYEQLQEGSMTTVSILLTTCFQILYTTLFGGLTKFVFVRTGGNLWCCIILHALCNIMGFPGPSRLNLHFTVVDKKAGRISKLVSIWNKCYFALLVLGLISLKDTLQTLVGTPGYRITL
TIM10 inh: inhibits growth of TIM10 yeast strain | S. cerevisiae TIM10 strain growth, BacTiter-Glo luminescence, 24 h | actives 1.4% (n = 330,000) | inhibition, % at 10 µM | AID 463195;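 active = inhibition of 40% or more at the single tested concentration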;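 note: wild-type TIM10 isogenic control strain grown at permissive 25 °C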
tim10 confirm: confirmation of TIM10 yeast growth inhibitors; shares compounds with TIM10 inh; S. cerevisiae tim10 strain growth, BacTiter-Glo luminescence, 24 h; inhibition, % at 10 µM; actives 63% (n = 4,600); AID 463215;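 active = inhibition of yeast growth at or above a set limit in either of two replicates at 10 µM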;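 note: this counterscreen used the strain with wild-type TIM10; 0% = yeast with DMSO and 100% = medium wells lacking yeast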
The depositor's hits bear a star.

For O=c1c2ccccc2nc(-c2ccco2)n1Cc1ccccc1 the results were tim10-1 inh 32, tim23-1 inh 28, Rce1 inhib inactive and TIM10 inh 7.
Screening CS(=O)(=O)Nc1ccccc1C(=O)NCCSc1ccc(Cl)cc1 returned tim10-1 inh 5, PfHsp90 yeast 2 3, tim23-1 inh 26, Rce1 inhib inactive and TIM10 inh 10.
Screening CCOC(=O)c1ccc(N2C(=O)CC(Sc3nc(C)cc(C)n3)C2=O)cc1 (stereo not given) returned tim10-1 inh 20, PfHsp90 yeast 2 -11, tim23-1 inh 20, Rce1 inhib inactive and TIM10 inh -3.
CCOC(=O)c1ccc(-n2c(C)ccc2C)cc1 was read as tim10-1 inh 8, PfHsp90 yeast 2 16, tim23-1 inh 27, Rce1 inhib inactive and TIM10 inh 15.
`CN1CCN(C(=O)CCN2C(=O)/C(=C\c3ccccc3F)SC2=S)CC1` gave tim10-1 inh 17, PfHsp90 yeast 2 -8, tim23-1 inh 11, Rce1 inhib inactive and TIM10 inh 10.
`Cc1ccc(Cn2c(=O)c3ccccc3n3c(CCC(=O)NCCN4CCOCC4)nnc23)cc1` gave tim10-1 inh 6, PfHsp90 yeast 2 1, tim23-1 inh -7, Rce1 inhib inactive, TIM10 inh 96* and tim10 confirm -7.
`COc1cccc(-n2nnnc2S(C)(=O)=O)c1` gave tim10-1 inh -13, PfHsp90 yeast 2 -64, tim23-1 inh -49, Rce1 inhib inactive, TIM10 inh 59* and tim10 confirm 48*.
For CCOc1cccc(CNc2ccc(O)cc2)c1OCc1ccccc1Cl the results were tim10-1 inh 29, PfHsp90 yeast 2 7, tim23-1 inh 49, Rce1 inhib inactive and TIM10 inh 28.
Screening CC(=O)c1ccc(NC(=S)Nc2ccc(Br)c(Cl)c2)cc1 returned tim10-1 inh 37, PfHsp90 yeast 2 26, tim23-1 inh 44, Rce1 inhib inactive, TIM10 inh 42* and tim10 confirm 24.
For Cc1cccc(-n2c(-c3csc(C(C)C)c3)n[nH]c2=S)c1 the results were tim10-1 inh 31, PfHsp90 yeast 2 20, tim23-1 inh 43, Rce1 inhib inactive, TIM10 inh 42* and tim10 confirm 30.
`Clc1ccc(-c2noc(CSc3nnc(Cc4cccs4)n3-c3ccccc3)n2)cc1` gave tim10-1 inh 31, PfHsp90 yeast 2 3, tim23-1 inh 34, Rce1 inhib inactive, TIM10 inh 97* and tim10 confirm 22.
Screening Cc1cc(C)cc(C(=O)/C=C2\NC(=O)CS2)c1 returned tim10-1 inh 20, PfHsp90 yeast 2 -4, tim23-1 inh 43, Rce1 inhib inactive, TIM10 inh 50* and tim10 confirm 34*.
For Cc1ccc2cc3cc(C(=O)NCCCN4CC(C)CC(C)C4)oc3nc2c1 (stereo not given) the results were tim10-1 inh 25, PfHsp90 yeast 2 -29, tim23-1 inh 26, Rce1 inhib inactive, TIM10 inh 61* and tim10 confirm 27.
Screening Cc1ccc(S(=O)(=O)Nc2ccc(-c3csc(-c4ccccc4)n3)cc2)cc1 returned tim10-1 inh 33, PfHsp90 yeast 2 -3, tim23-1 inh 25, Rce1 inhib inactive and TIM10 inh 23.
`COc1ccc(S(=O)(=O)/C(C#N)=C/Nc2ccc(NC(C)=O)cc2)cc1` gave tim10-1 inh 17, PfHsp90 yeast 2 -19, tim23-1 inh 10, Rce1 inhib inactive and TIM10 inh -7.
Screening N/C(=N\OC(=O)c1cc(Cl)ccc1Cl)c1ccncc1 returned tim10-1 inh 27, PfHsp90 yeast 2 -8, tim23-1 inh 14, Rce1 inhib inactive and TIM10 inh 9.
For NNC(=O)c1cccc(COc2ccc(Br)cc2)c1 the results were tim10-1 inh 39, PfHsp90 yeast 2 -21, tim23-1 inh 46, Rce1 inhib inactive and TIM10 inh 26.
O=C(CCCN1C(=O)/C(=C/c2ccco2)SC1=S)Nc1ccccc1C(=O)O was read as tim10-1 inh 8, PfHsp90 yeast 2 -98, tim23-1 inh 12, Rce1 inhib inactive and TIM10 inh 10.
For O=CC1=C(c2ccccc2)Oc2ccccc2O1 the results were tim10-1 inh 22, PfHsp90 yeast 2 -76, tim23-1 inh 23, Rce1 inhib inactive, TIM10 inh 78* and tim10 confirm 79*.
For Cc1nc(Nc2ccccc2)sc1C(=O)c1ccccc1 the results were tim10-1 inh 15, PfHsp90 yeast 2 17, tim23-1 inh 32, Rce1 inhib inactive and TIM10 inh 27.
`CN(Cc1ccon1)C(=O)CC1C(=O)NCCN1CC(C)(C)C` (stereo not given) gave tim10-1 inh 0, PfHsp90 yeast 2 6, tim23-1 inh 14, Rce1 inhib inactive and TIM10 inh 7.
`O=C(ONc1ccc(N=NC(=O)c2ccccc2O)cc1)c1ccccc1` gave tim10-1 inh 39, PfHsp90 yeast 2 0, tim23-1 inh 38, Rce1 inhib inactive, TIM10 inh 42* and tim10 confirm 8.
`COc1cnc(-c2ccccn2)nc1Oc1ccc(Cl)c2ccccc12` gave tim10-1 inh 37, tim23-1 inh 40, Rce1 inhib inactive, TIM10 inh 53* and tim10 confirm 41*.
CCOC(=O)C1CCN(C(=O)Cc2ccccc2OC)CC1 was read as tim10-1 inh -20, PfHsp90 yeast 2 1, tim23-1 inh -5, Rce1 inhib inactive and TIM10 inh -6.
N/C(=N\OC(=O)COc1ccc(Cl)cc1Br)c1ccncc1 was read as PfHsp90 yeast 2 4.
For COc1ccccc1N1CCN(C(=O)c2cc(-c3ccc(C)cc3)on2)CC1 the results were tim10-1 inh 8, PfHsp90 yeast 2 -6, tim23-1 inh 48, Rce1 inhib inactive, TIM10 inh 40* and tim10 confirm 36*.
`CN(C)/C(=N\S(=O)(=O)c1ccccc1)c1ccc(F)cc1` gave tim10-1 inh -11, PfHsp90 yeast 2 -19, tim23-1 inh 4, Rce1 inhib inactive, TIM10 inh 61* and tim10 confirm 0.
O=C(/C=C/c1ccc(O)c(O)c1)c1ccccc1O was read as tim10-1 inh 33, PfHsp90 yeast 2 37, tim23-1 inh 27, Rce1 inhib inactive, TIM10 inh 42* and tim10 confirm 11.
Screening Clc1cccc(Cl)c1CSc1cc2c(nn1)-c1ccccc1CC2 returned tim10-1 inh 38, PfHsp90 yeast 2 6, tim23-1 inh 26, Rce1 inhib inactive, TIM10 inh 40* and tim10 confirm -1.
Cc1cc(C)c(C#N)c(SCc2nc3ccccc3[nH]2)n1 was read as tim10-1 inh 0, PfHsp90 yeast 2 12, tim23-1 inh 28, Rce1 inhib inactive, TIM10 inh 44* and tim10 confirm 36*.
